# Assay results reported in the supplement of paper PMC6555819.
# What was measured:
# Experiment in all cases: PBM binding z-score (relative to random genomic background probes); higher = stronger binding; sequences stand for … in GC…GCGATTGACAGCGTAGAATGAAGG
# [1] = test system: FXR:RXRa (NR concentration 270 nM, RXRa partner concentration 90 nM)
# Outline: (§1)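 Ligand-free nuclear receptor dimers were applied to custom Agilent 4×180K protein-binding microarrays whose double-stranded probes carried direct-repeat seeds, single-nucleotide variants, half-site ablations and random human genomic background sequences in 34-nt variable regions. Incubation lasted 1 h. Binding z-scores were computed against the random background probes from regression-normalized fluorescence.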
# [2] = test system: LXRa:RXRa (NR concentration 270 nM, RXRa partner concentration 90 nM)
# Outline: as §1
# [3] = test system: LXRa homodimer (NR concentration 270 nM)
# Outline: as §1
# [4] = test system: LXRb:RXRa (NR concentration 270 nM, RXRa partner concentration 90 nM)
# Outline: as §1
# [5] = test system: LXRb homodimer (NR concentration 270 nM)
# Outline: as §1
# [6] = test system: PPARa:RXRa (NR concentration 270 nM, RXRa partner concentration 90 nM)
# Outline: as §1
# [7] = test system: PPARg:RXRa (NR concentration 180 nM, RXRa partner concentration 90 nM)
# Outline: as §1
# [8] = test system: PPARg:RXRa 270nM:90nM, anti-RXR (NR concentration 270 nM, RXRa partner concentration 90 nM)
# Outline: as §1
# [9] = test system: PPARg:RXRa 30nM:10nM, anti-RXR (NR concentration 30 nM, RXRa partner concentration 10 nM)
# Outline: as §1
# [10] = test system: PPARg:RXRa 90nM:30nM, anti-RXR (NR concentration 90 nM, RXRa partner concentration 30 nM)
# Outline: as §1
# [11] = test system: PPARg:RXRa DBDmut IVT, anti-RXR (DBD mutation: RXRa K156A/R161A, NR concentration 270 nM, RXRa partner concentration 90 nM)
# Outline: as §1
# [12] = test system: PPARg:RXRa IVT, anti-PPARg (NR concentration 270 nM, RXRa partner concentration 90 nM)
# Outline: as §1
# [13] = test system: PPARg DBDmut:RXRa IVT, anti-PPARg (DBD mutation: PPARg1 K132A/R137A, NR concentration 270 nM, RXRa partner concentration 90 nM)
# Outline: as §1
# [14] = test system: PPARg DBDmut IVT, anti-PPARg (DBD mutation: PPARg1 K132A/R137A, NR concentration 270 nM)
# Outline: as §1
# [15] = test system: PPARg homodimer (NR concentration 180 nM)
# Outline: as §1
# [16] = test system: PXR:RXRa (NR concentration 270 nM, RXRa partner concentration 90 nM)
# Outline: as §1
# [17] = test system: PXR homodimer (NR concentration 270 nM)
# Outline: as §1
# [18] = test system: RARa:RXR (NR concentration 270 nM, RXRa partner concentration 90 nM)
# Outline: as §1
# [19] = test system: RARa homodimer (NR concentration 270 nM)
# Outline: as §1
# [20] = test system: RARb:RXRa (NR concentration 270 nM, RXRa partner concentration 90 nM)
# Outline: as §1
Sequence,PBM binding z-score [1],PBM binding z-score [2],PBM binding z-score [3],PBM binding z-score [4],PBM binding z-score [5],PBM binding z-score [6],PBM binding z-score [7],PBM binding z-score [8],PBM binding z-score [9],PBM binding z-score [10],PBM binding z-score [11],PBM binding z-score [12],PBM binding z-score [13],PBM binding z-score [14],PBM binding z-score [15],PBM binding z-score [16],PBM binding z-score [17],PBM binding z-score [18],PBM binding z-score [19],PBM binding z-score [20]
AGAACGAGGGCAATGAGGTGATAGCACGGGTGGC,0.341,0.494,-0.43,-0.215,-0.118,1.72,1.75,1.46,-0.142,0.347,3.36,3.33,0.776,0.448,0.588,1.06,0.905,0.818,0.144,2.13
ATATGTCGGTTACATCCGGGTCATTCAGGCTATG,1.65,2.86,1.27,1.92,0.559,2.79,1.55,1.48,0.573,1.09,2.55,3.18,2.61,1.84,1.05,2.85,2.72,2.88,0.00144,1.91
GCTATTAGTTGAAAGGGCAACCGGATGATTCTCG,0.785,0.839,0.362,0.759,-0.334,2.31,2.78,4.56,2.87,4.49,0.432,0.892,0.0968,-0.308,1.33,0.775,0.0713,1.37,1.05,2.1
CCTTACGGGTCAAGGTTATAGGACGGGTGGTACG,5.27,3.82,0.302,3.28,0.221,5.05,4.55,4.69,2.05,3.36,1.92,3.64,0.411,-0.184,2.15,3.39,0.631,4.15,0.493,4.13
CCTAGCAGGCCAATCTGGATCACTCAAGGCTTGA,-0.3,-0.327,-0.53,-0.467,-0.696,-0.131,0.141,-0.529,-0.702,-0.514,1.73,0.817,-1.11,-1.19,-0.873,-0.635,-0.965,-0.47,-0.695,0.0834
CTCGAAAGGTCGATTGAGGTGAGTATACGGATAA,4.35,3.38,-0.0633,2.93,0.38,4.12,1.66,2.47,0.642,1.43,0.741,1.76,-0.148,0.11,0.805,4.35,0.0799,3.05,0.109,3.67
CCAGATAGGTGAGAAGGTAACTCAGCCTCGATTA,-0.0268,0.168,0.00136,0.105,-0.314,1.14,1.1,2.3,0.791,1.76,2.53,1.72,-0.37,-0.16,1.05,0.0792,0.177,0.307,0.419,0.76
AGAATGAAGTTATACGTAGATCAGGGAAGAAAGT,-0.499,-0.297,-0.439,-0.59,-0.391,-0.311,0.842,-0.228,0.0525,-0.163,-0.998,-0.385,1.2,0.896,-0.353,-0.161,0.326,-0.215,0.239,-0.131
CCGACTGGGGCAGAGGTTACCATACTCAGTACGA,0.287,0.761,-0.0955,1.34,-1.08,3.62,8.22,7.57,6.11,7.57,3.08,4.26,-0.117,-0.682,1.22,0.917,-0.23,1.94,-0.251,1.34
ATCTCTAGGTAACCAAGTTCAGTGACTGCCGAAC,0.544,1.09,1.07,0.872,0.838,1.24,0.732,1.15,0.402,0.958,4.09,2.78,0.981,0.674,1.09,2.14,2.22,0.968,1.12,1.14
ATCTCTAAGTAAAAGTTCAGTGAATCCCGAGGAT,0.433,1.11,1.36,0.807,1.04,1.6,1.9,3.87,2.04,3.47,-0.124,0.598,0.919,0.992,1.15,1.72,1.61,1.19,1.33,2.33
ATATGTAGGTTCGCTGGGGTCATTCAGACTAGGC,4.11,3.93,1.89,4.28,1.4,4.69,2.95,3.83,1.2,2.91,3.5,3.76,1.92,1.5,2.78,6.18,12.4,6.02,1.12,2.72
ACTTACGCGTCAACGAGGTTATAGCACGCGTATA,0.0989,0.589,-0.0981,0.964,0.0457,1.35,0.862,0.282,0.115,0.253,-0.0489,0.00944,0.527,-0.0395,0.374,1.04,-0.0402,1.15,0.181,0.516
CGTCAAAGTTCAACTAAGGTAACGTCAAGCACGC,7.22,6.46,4.23,4.17,2.06,5.14,5.08,5.67,2.61,4.36,0.771,2.28,0.0665,0.943,3.82,5.69,4.39,4.56,1.85,5.3
TCGAGTAGGTTACCAATGGAGCATTCAGCTTTCT,-0.291,0.37,-0.758,-0.00248,-1.32,0.92,0.264,1.16,1.33,1.08,3.08,2.37,-0.0505,-0.361,-0.556,-0.0122,-0.741,-0.35,-0.787,0.629
GCTTACGGGTCAAAGGTTATAGCGTGAATAGAAT,7.45,5.66,0.631,5.61,0.387,6.97,11,9.25,9.52,9.99,4.36,6.22,1.03,1.18,2.67,5.96,0.264,7.96,0.595,4.33
CCTTACGGGTAAAGGTTATAGCACGGGTGGTACG,1.2,1.69,0.37,1.19,-0.173,3.02,2.95,4.67,2.06,3.73,-0.138,1.7,-0.079,-0.348,1.08,1.1,0.1,2.04,0.398,1.82
ACTGGGAGGACAAAGGTCAGAGCTACGCCAGTGA,4.45,4.69,2.01,4,1.04,5.24,8.13,7.23,5.7,7.48,0.413,3.95,0.328,0.253,4.03,4.16,0.638,5.46,1.31,4.64
TCTAGCTGGCCAGAGGGTCACTCAAGAGGTACGG,1.2,0.792,-0.669,1.05,-0.983,1.89,0.596,1.85,1.77,1.44,0.731,-0.216,-1.57,-1.05,0.244,1.38,-0.401,1.83,-0.851,1.73
CAAACTAGGTCTCGAAAGGTCAAAGTCGAATGAC,4.95,5.78,5.59,5.49,1.63,5.51,5.33,5.32,2.94,4.72,5.54,5.71,2.45,0.645,3.86,5.61,2.13,6.33,2.57,4.4
ACTATTAGTTAACTTAGGGCAACCGATACGACGC,0.0468,1.21,0.294,0.256,0.392,0.281,1,0.361,0.616,0.282,0.0765,0.837,0.677,1.02,0.328,0.418,0.13,0.582,0.421,0.959
CCTACCGGGCCACGAAAGGTCATTGATTCAGTGA,3.59,5.17,5.04,4.36,0.399,4.26,1.96,2.98,0.636,1.92,0.938,2.28,-0.376,-1.2,2.6,5.44,2.13,5.36,0.144,4.07
GCGACTGGGGCAAAGCAGCTTACCATAAGGTTGG,-0.808,-0.965,-0.698,-0.42,-1.09,0.229,1,1.18,-0.326,0.688,4.53,3.13,-0.355,-0.462,-0.569,-0.681,-0.894,-0.835,-1.36,0.456
TCAATTAGTTGAAGGGCAACCGACGAGTCCGTTT,0.718,0.5,0.203,0.456,-0.169,0.684,0.142,2.03,3.38,2.61,1.84,0.225,-0.0622,0.241,-0.0858,0.533,0.791,0.357,-0.199,1.54
CCTAGCAGGCCAGGGTCAATCAAGCATTTCGCTT,3.41,2.94,-0.348,3.36,-1.18,4.23,0.925,1.66,-0.329,0.705,0.298,0.837,-1.44,-2.02,1.08,3.43,-0.3,4.4,0.17,2.72
CCGACTGGGGCATAAGGGTACCATAAGCCAGCCC,-0.549,-0.376,-0.527,-0.624,-1.67,0.305,1.3,1.35,-0.296,1.18,1.55,1.97,-1.37,-1.11,-0.201,-0.472,-0.387,-0.246,-0.606,0.641
ATCTTTAGGTAAAGATAGTTCAGTGAATGCAAAT,0.178,4.41,0.491,0.995,0.495,0.508,0.63,0.465,0.338,0.506,0.996,0.866,1.02,1.16,0.255,1.01,0.329,0.518,1.15,0.913
ATCTCGAGGTAAGACTCAGTTCAGTGAAGAACGC,0.0769,-0.0595,-0.0445,-0.053,-0.194,0.0746,0.0104,-0.287,-0.212,-0.236,-0.399,0.378,0.239,0.502,0.135,1.38,0.899,0.133,-0.44,0.228
